# Test results from PubChem BioAssay (Tox21).
# Records with an inconclusive call do not appear. Values without a mark were called inactive. The call rests on the fitted dose curve; in most records, active means well fitted activation curve with a large enough effect in the signal ratio in the repeat runs (not every such curve was filed as active); inconclusive means weak or mixed curves; inactive means flat fitted curve, though single readings scatter; the % refers to the signal ratio.
# Test: qHTS assay to identify small molecule agonists of the hypoxia (HIF-1) signaling pathway (AID 1224846)
# Conditions: HRE-bla ME-180 cells, beta-lactamase ratio, 17 h; series mostly up to 76.8 µM; activation: at the top concentration
# Description: U.S. Tox21 Program National Center for Advancing Translational Sciences [NCATS] NIH Chemical Genomics Center [NCGC] U.S. Environmental Protection Agency [EPA] National Institutes of Environmental Health Sciences [NIEHS] National Toxicology Program [NTP] U.S. Food and Drug Administration [FDA] Tox21 Assay Overview: Hypoxia-inducible factor-1 (HIF-1) is the major hypoxia-regulated transcription factor that controls cellular responses to low oxygen concentration. HIF-1 is composed of two subunits: hypoxia responsive HIF-1-alpha and constitutively expressed HIF-1-beta, which is also known as aryl hydrocarbon receptor nuclear translocator. During hypoxic conditions, HIF-1-alpha heterodimerizes with HIF-1-beta and translocates into the nucleus where the HIF-1 complex binds to the hypoxia-response element (HRE) and activates expression of target genes such as VEGF (vascular endothelial growth factor). The HIF-1 pathway is essential to normal growth and development, and is involved in the pathophysiology of cancer, inflammation, and ischemia. Using a beta-lactamase reporter-gene under control of the hypoxia response element, a cell-based assay [CellSensor(TM) HRE-bla ME-180 from Life Technologies, Carlsbad, CA] was used to measure hypoxia-induced signaling. Tox21 10K library compounds were measured for their ability to induce the reporter gene activity.
# Tox21 Assay Protocol Summary: HRE-bla ME-180 cells were dispensed at 2,000 cells per well in 6 uL of assay medium containing 0.5% dialyzed FBS into black wall/clear-bottom 1536-well plates using a Multidrop Combi (Thermo Scientific, Waltham, MA) dispenser. After the assay plates were incubated at 37C and 5% CO2 for 5 hrs, 23 nL of compounds dissolved in DMSO, positive controls or DMSO only was transferred to each well of the assay plate using a Pintool station (Kalypsys, San Diego, CA). The assay plates were incubated at 37C and 5% CO2 for 17 hrs. One uL of LiveBLAzerTM B/G FRET substrate (CCF4-AM) (Life Technologies) was added to each well using a Flying Reagent Dispenser (Aurora Discovery, San Diego, CA).
# On the % scale 0 is the no-effect control and ±100 the full control effect.
row,Compound,activation
1,O=C1CC(c2ccc(Cl)cc2)CC(=O)N1,-0.963% [at 35.5 µM]
2,CCCCCCOc1ccccc1C(N)=O,1.42% [at 35.5 µM]
3,Cc1ccccc1C(=O)Nc1ccc(C(=O)N2CCCC(N(C)C)c3ccccc32)cc1 (stereo not given),-0.583% [at 35.5 µM]
4,OCCN(CCO)c1cccc(Cl)c1,0.0274%
5,O=C(OCC1(COC(=O)c2cccnc2)CCCC(COC(=O)c2cccnc2)(COC(=O)c2cccnc2)C1O)c1cccnc1,-1.2% [at 35.5 µM]
6,O=S(=O)(O)CCN1CCN(CCO)CC1,-0.476%
7,CN(C)C(=O)CNC(=O)Cc1ccccc1,0.109% [at 35.5 µM]
8,OCCCCC(O)CO (stereo not given),-0.188%
9,CCN(C)C(=O)Oc1cccc([C@H](C)N(C)C)c1,1.07% [at 35.5 µM]
10,N[C@@H](CCC(=O)Nc1ccc([N+](=O)[O-])cc1)C(=O)O,-1.15%
11,C=C1CC/C=C(\C)CC[C@@H]2[C@@H]1CC2(C)C,1.48%
12,CCCOC(OCCC)OCCC,-0.989%
13,O=C(O)Cc1ccc(Cl)cc1Cl,-1.11%
14,C[C@@H]1O[C@@H](O[C@@H]2[C@@H](O)[C@H](OCCc3ccc(O)c(O)c3)O[C@H](CO[C@@H]3O[C@H](CO)[C@@H](O)[C@H](O)[C@H]3O)[C@H]2OC(=O)/C=C/c2ccc(O)c(O)c2)[C@H](O)[C@H](O)[C@H]1O,0.0404%
15,CCCCC(CC)COCCO (stereo not given),-0.339%
16,COc1cc2c(cc1OC)C(=O)CC2,-1.18% [at 35.5 µM]
17,CC(C)=CCOC(=O)c1ccccc1,-0.822%
18,CCCCCCCCC(=O)Cl,-1.5%
19,CCOCCOC(=O)/C=C/c1ccc(OC)cc1,-1.53% [at 35.5 µM]
20,Nc1ccc2cc(S(=O)(=O)O)cc(O)c2c1,-0.181%

row,Compound,activation
1,CC(=O)OC(C)OC(=O)C(C)c1ccc(-c2ccccc2)c(F)c1 (stereo not given),-0.479% [at 35.5 µM]
2,COc1cc2c(cc1OC)[C@@H]1CC(=O)[C@@H](CC(C)C)CN1CC2,0.135% [at 35.5 µM]
3,COC(=O)CCc1ccc(OCC(O)CNC(C)C)cc1 (stereo not given),1.64% [at 35.5 µM]
4,NCCN1CCOCC1,-0.616%
5,O=C(OCC(O)CO)c1ccccc1Nc1ccnc2c(C(F)(F)F)cccc12 (stereo not given),1.83% [at 35.5 µM]
6,N#Cc1ccc(C(=O)O)cc1,0.568%
7,CC(C)(C)c1cc(CCC(=O)NN)cc(C(C)(C)C)c1O,0.58%
8,Cc1cccc(C)c1NC(=O)c1ccccc1C(=O)O,-0.534% [at 35.5 µM]
9,CCOC(=O)CC(=O)c1ccccc1,0.159%
10,Cc1ccc2c(c1)OCC(=O)CO2,-0.884%
11,C=Cc1ccccn1,0.969%
12,CNS(=O)(=O)CCc1ccc2[nH]cc(C3CCN(C)CC3)c2c1,1.72% [at 35.5 µM]
13,Nc1cccc(O)c1,-0.101%
14,Nc1ccc([N+](=O)[O-])c(N)c1,0.0869%
15,CC(=O)NCCCCCC(=O)O,-0.869% [at 35.5 µM]
16,COc1nccnc1NS(=O)(=O)c1ccc(N)cc1,-0.285% [at 35.5 µM]
17,CC(CC=O)CCCC(C)(C)O (stereo not given),-0.808%
18,Cc1cc(Cl)c(C)cc1Cl,-0.999%
19,CCCCCCCCOS(=O)(=O)O,-0.978%
20,CN(CCOc1ccc(NS(C)(=O)=O)cc1)CCc1ccc(NS(C)(=O)=O)cc1,-1.21% [at 35.5 µM]
